Screens: PubChem BioAssay, National Center for Advancing Translational Sciences (NCATS)
Pf Dd2 growth: Plasmodium falciparum Dd2 growth inhibition; Potency, µM (top dose mostly 28.9 µM), for the others: top-dose activity, negative = inhibition, most hits filed as inhibitors; 4.3% of 120,000 active; P. falciparum Dd2 growth, SYBR Green, 72 h; active = well fitted inhibition curve with a large enough effect;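 also: plate controls were DMSO vehicle for no effect and reference drug for full effect; nearly all actives have a fitted effect of over 65% in size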
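Infected erythrocytes (Dd2, 0.3% parasitemia, 2.5% hematocrit final) are added to compound in RPMI-1640/Albumax II medium, grown 72 h at 37C in low oxygen, then lysed with saponin/Triton-X containing SYBR Green and read by fluorescence.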
* marks the source's active call; other numbers are inactive results; i = inactive; [ ] = remark or other dose. This is one part of a sample in which hits are shown more often than they occur. Potency is read from the fitted curve at half-maximal effect.

SMILES	Pf Dd2 growth
COc1ccc(-c2ccc3c(c2)C(=O)N2CC[C@H](NC(=O)COCC(=O)O)[C@H]2C(=O)N3)cc1	7.0%
CCC1CCCCN1CCCNC(=O)c1cc2c(Cl)nc3ccc(C)cc3c2s1 (stereo unspecified)	3.55µM*
CC1CCC2(CC1)NC(=O)N(CC(=O)Nc1ccccc1Cl)C2=O (stereo unspecified)	-1.6%
O=C(Cn1ccnc1)N1CCC(N2C(=O)C3(CCCC3)C2c2ccccc2)CC1 (stereo unspecified)	-7.5%
NCCn1cc(C(=O)N(Cc2ccccn2)CC2CCCO2)nn1 (stereo unspecified)	-11.2%
Cc1cc(C)cc(-c2ccc(C=O)cc2)c1	-11.3%[44.1 µM]
Cc1cc(C)c2[nH]c(C(=O)N(C)Cc3ccccc3-n3cccn3)c(C)c2c1	-12.6%
O=S(=O)(c1cc(F)cc(F)c1)N1CCCC1c1nncn1Cc1ccncc1 (stereo unspecified)	0.8%
Cc1nc(CN2Cc3nc(Nc4ccc(C(F)(F)F)cc4)ccc3OCC2=O)cs1	11.2µM*
CCNC(=O)c1n[nH]c2c1CN(C(=O)c1cccc(Br)c1)CC2	i
COc1ccc(-n2ncc3c(N4CCN(c5cccc(C)c5)C(C)C4)ncnc32)cc1 (stereo unspecified)	5.62µM*
Cc1nc2ncccn2c1C(=O)N1CCn2nc(CO)cc2C1	2.0%
O=C1NC2(CCN(Cc3ccncc3)CC2)Oc2ccccc21	i
COc1ccccc1CCC(=O)Nc1ccc(-c2nnc3n2CCCC3)cc1	i
CC1(COc2ccccc2)COc2ccc(C(=O)NCc3cccc(F)c3)cc2N1 (stereo unspecified)	-13.9%[44.1 µM]
CCCCc1ccc(NC(=O)N2CCCC2c2nncn2C2CCCC2)cc1 (stereo unspecified)	-23.3%
CCCCN(CCCC)CCNC(=O)c1cn(CC)c2ccc(S(=O)(=O)N(C)C3CCCCC3)cc2c1=O	-17.8%
CN(C)c1cccc(NC(=O)C2=NO[C@@H]3CN(c4cccnc4)C[C@H]23)c1	-4.7%[44.1 µM]
CCCc1noc(-c2cn(C3CCN(C(=O)c4ccc(OC)c(F)c4)CC3)nn2)n1	-13.4%
CCc1ccc(C2c3c(-c4ccccc4O)n[nH]c3C(=O)N2Cc2ccncc2)cc1 (stereo unspecified)	8.91µM*
CCOC(=O)c1cnc2c(ccc3ccccc32)c1Nc1ccccc1O	11.2µM*
CCOC(=O)C1=C(CNCc2ccccc2)NC(=O)NC1c1ccc(C)cc1 (stereo unspecified)	10µM*
O=C(N[C@@H]1C[C@H](Cn2cc(C3CC3)nn2)[C@@H](O)[C@H]1O)c1ccccc1	-1.3%[44.1 µM]
CNC(=O)C1CCCN(S(=O)(=O)c2ccccc2)CCC(=O)NCC1 (stereo unspecified)	20.5%
CCCCN1CCC(CNC(=O)c2cccc(C3CCNC3)c2)CC1 (stereo unspecified)	-9.4%
SMILES	Pf Dd2 growth
COc1ccc(-c2cn3c(n2)sc2cc(C(=O)NC4CCCCCC4)ccc23)cc1	i
CCn1c(SCC(=O)c2ccc([N+](=O)[O-])cc2)nnc1-c1ccc(Cl)cc1	i
O=S(=O)(c1ccc(Cl)cc1)N1CCOC[C@H](Oc2ccc(C(F)(F)F)cc2)C1	-12.5%
Cc1ccc(Cl)cc1NC(=O)Cn1ccn2nc3c(c2c1=O)CCCCC3	i
Cc1cc(C)c(CNC(=O)c2nc(-c3cnn(C)c3)cc3c2ccn3C)c(=O)[nH]1	i
CCN(CC)C(=O)N1C[C@H](NC(=O)c2cn(C)c(=O)[nH]c2=O)[C@@H](C2CC2)C1	-8.2%
Cc1ccc(-c2nc3ccccc3s2)cc1NC(=O)COc1ccccc1	13.3%
Cc1noc(C)c1-c1cc2cc(CO)oc2c(NCc2cccc(F)c2)n1	i
COc1ccc(S(=O)(=O)c2c(Nc3ccccc3F)sc(C(=O)c3cccc(OC)c3)c2N)cc1	11.2µM*
O=C(C[C@@H]1CCNC[C@@H]1Cc1cc(CSc2ccccc2)on1)NC1CCCCC1	i
COc1ccccc1CNC(=O)Cc1c(C)c2c(cc(C)c3c(C)c(C)oc32)oc1=O	17.2%
COc1cccc(C(=O)NC2CCN(c3cc(-c4ccccc4)[nH]n3)CC2)c1OC	-6.9%
CC(C)c1ccc(CC(=O)N2CCCc3ncc(C(=O)NCC(C)(C)CO)cc32)cc1	i
COc1cccc(S(=O)(=O)N2CCC3(CC2)CC(N2CCOCC2)CCO3)c1 (stereo unspecified)	-3.4%
COc1ccc(N2CC(C(=O)N3CCC(C(=O)N4CCCC4)C3)NC2=O)cc1 (stereo unspecified)	31.5%
COCCNC(=O)[C@@H]1Cc2cn(Cc3cccnc3)c3cccc(c23)[C@H](CC(C)C)N1	11.2µM*
Cc1ccc(OC2CN(C(=O)c3ccc(F)cc3)C2)cc1C	-30.2%[44.1 µM]
Cc1ccc(NC(=O)CC2Nc3cc(C)c(C)cc3NC2=O)c(C)c1 (stereo unspecified)	3.16µM*
Clc1ccc(CNc2nc(-c3ccccc3)no2)cc1	11.2µM*
Cc1ccc(C2CCN(C(=O)Nc3ccc(Cl)cc3)C2)cc1 (stereo unspecified)	i
COCCOc1ccc2c(n1)CCN(C(=O)Cc1cccc(F)c1)C2	2.9%
Cc1ccc(C)c(Nc2nn3c(=O)c4ccc(C(=O)NCc5ccccc5)cc4nc3s2)c1	-10.5%
O=C(c1ccncc1)N1CCCC(c2nnc3n2CCNC3)C1 (stereo unspecified)	2.9%
CCOc1ccc(-c2nc3c(c(SCC(=O)Nc4ccccc4C)n2)Cc2ccccc2O3)cc1	-6.2%
Cc1cccc(CNc2ccc3nnc(C)n3n2)c1	i
